In PubChem BioAssay (NCI):
The panel holds about 83,000 compounds, 20% with a hit somewhere; the sample as a whole holds those more often.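 The test compound was applied at a single concentration to cells in 96-well plates for 48 hours, and percent growth was recorded.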 Unmarked numbers belong to inactive results. Activity calls are given as the source filed them. Rule for the calls: active = growth percent below 10; inactive = the rest.

Tested on: MDA-MB-468 breast
Assay: NCI-60 one-dose screen, 48 h (100 = growth as untreated, 0 = no growth, -100 = all killed)
Settings: 10 µM unless noted

| Structure (SMILES) | growth |
| --- | --- |
| CCCCCN1C(=O)/C(=c2\sc3n(c2=O)C2C(NN=3)N(CC)C(=O)N2CC)c2ccccc21 (stereo unspecified) | 5.08% (active) |
| CN1CC(c2ccc(Br)cc2)C(C(=O)c2ccc(Br)cc2)C12C(=O)Nc1ccccc12 (stereo unspecified) | 81.4% |
| O=S(=O)(NC1c2ccccc2Oc2ccccc21)c1cc(Cl)ccc1Cl | 78.9% |
| CN(C)CC/C=C1\c2ccccc2Sc2ccc(Cl)cc21 | 8.92% (active) |
| Cc1ccc(C(C)C)c(O)c1NC(=O)OC(C)C | 97.5% |
| COc1ccc2c(c1)c(-c1nonc1-c1c[nH]c3ccc(Br)cc13)cn2C | 52.4% |
| O=C(Nc1ccccc1C(=O)N/N=C(\c1ccccc1)c1ccccn1)c1ccc(F)cc1 | 5.1% (active) |
| CCCCCCCCCCCCCCCCn1cc[n+](C)c1 | -79% (active) |
| CC1CCC(=O)N1c1ccc(N)cc1 (stereo unspecified) | 115% |
| NS(=O)(=O)c1ccc(C(=O)NN2C(=O)c3c(Br)c(Br)c(Br)c(Br)c3C2=O)cc1 | 111% |
| C/C=C(/C(=O)NC(N)=O)C(C)C | 117% |
| O=C1c2c(O)ccc(O)c2C(=O)c2c(NCCNCCO)ccc(NCCNCCO)c21 | -77.2% (active) |
| CC(=O)O[C@H]1CC[C@@]2(C)C(=CC[C@@H]3[C@@H]2CC[C@]2(C)C(=O)N(O)C(=O)C[C@@H]32)C1 | 83.6% |
| COC(OC)C1(c2ccccc2)NC(=O)NC1=O (stereo unspecified) | 113% |
| CCCC(C(=O)OCC)C(C)OC(=O)OCC (stereo unspecified) | 101% |
| COc1cc(C(C)c2ccc3c(ccn3C)c2)cc(OC)c1OC (stereo unspecified) | 51.9% |
